Results from the supplement of paper PMC11732987, “Enantioselective OTUD7B fragment discovery through chemoproteomics screening and high-throughput optimisation” (Communications Chemistry, 2025).

Compound: OC1CN(Cc2sccc12)C(=O)CCl
Assay: log2 ratio of Biotin-Ahx-Ub-VS probe labelling (compound/DMSO); higher = less target engagement, active = hit call of the paper (q ≤ 0.05, log2 ratio ≤ -1)
Details: compound concentration: 50uM; treatment time: 3 h
Procedure: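 Round 2 competitive ABPP in HEK293T lysate. Purified HTC-D2B compounds were tested at 50 and 200 µM for 3 h, followed by Biotin-Ahx-Ub-VS enrichment and diaPASEF LC-MS/MS. Values are the average log2 ratio (compound/DMSO) from an unpaired t-test (n=3 treated, n=26 DMSO).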

Sequence of UniProt Q86UV5 (Q86UV5 whole entry): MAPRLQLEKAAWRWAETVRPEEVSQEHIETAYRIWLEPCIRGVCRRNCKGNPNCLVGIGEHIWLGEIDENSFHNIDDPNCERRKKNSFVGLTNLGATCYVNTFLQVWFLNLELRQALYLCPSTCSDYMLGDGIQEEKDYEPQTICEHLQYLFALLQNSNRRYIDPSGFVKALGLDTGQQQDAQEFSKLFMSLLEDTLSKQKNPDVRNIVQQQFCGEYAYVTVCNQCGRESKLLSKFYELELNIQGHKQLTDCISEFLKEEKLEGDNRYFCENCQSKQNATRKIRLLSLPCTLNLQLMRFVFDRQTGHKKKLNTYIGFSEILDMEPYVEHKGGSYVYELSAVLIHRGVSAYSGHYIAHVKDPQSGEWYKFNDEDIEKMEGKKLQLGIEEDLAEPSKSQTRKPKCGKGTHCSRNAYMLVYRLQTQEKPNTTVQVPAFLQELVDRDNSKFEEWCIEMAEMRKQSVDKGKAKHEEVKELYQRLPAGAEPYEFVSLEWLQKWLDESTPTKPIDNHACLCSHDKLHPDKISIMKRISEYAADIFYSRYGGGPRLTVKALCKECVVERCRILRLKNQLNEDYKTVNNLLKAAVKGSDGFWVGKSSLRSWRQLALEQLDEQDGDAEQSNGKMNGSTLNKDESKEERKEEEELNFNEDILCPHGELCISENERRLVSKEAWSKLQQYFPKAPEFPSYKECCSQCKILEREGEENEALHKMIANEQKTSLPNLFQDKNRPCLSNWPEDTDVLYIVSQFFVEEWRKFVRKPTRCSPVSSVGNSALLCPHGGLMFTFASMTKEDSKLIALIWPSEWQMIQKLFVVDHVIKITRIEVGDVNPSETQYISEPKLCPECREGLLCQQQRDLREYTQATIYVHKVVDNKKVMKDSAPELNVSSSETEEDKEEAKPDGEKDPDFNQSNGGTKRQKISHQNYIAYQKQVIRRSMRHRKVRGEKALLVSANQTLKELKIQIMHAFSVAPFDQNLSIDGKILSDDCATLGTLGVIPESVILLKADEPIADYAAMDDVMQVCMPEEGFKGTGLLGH
Sequence of UniProt P45974 (P45974 whole entry): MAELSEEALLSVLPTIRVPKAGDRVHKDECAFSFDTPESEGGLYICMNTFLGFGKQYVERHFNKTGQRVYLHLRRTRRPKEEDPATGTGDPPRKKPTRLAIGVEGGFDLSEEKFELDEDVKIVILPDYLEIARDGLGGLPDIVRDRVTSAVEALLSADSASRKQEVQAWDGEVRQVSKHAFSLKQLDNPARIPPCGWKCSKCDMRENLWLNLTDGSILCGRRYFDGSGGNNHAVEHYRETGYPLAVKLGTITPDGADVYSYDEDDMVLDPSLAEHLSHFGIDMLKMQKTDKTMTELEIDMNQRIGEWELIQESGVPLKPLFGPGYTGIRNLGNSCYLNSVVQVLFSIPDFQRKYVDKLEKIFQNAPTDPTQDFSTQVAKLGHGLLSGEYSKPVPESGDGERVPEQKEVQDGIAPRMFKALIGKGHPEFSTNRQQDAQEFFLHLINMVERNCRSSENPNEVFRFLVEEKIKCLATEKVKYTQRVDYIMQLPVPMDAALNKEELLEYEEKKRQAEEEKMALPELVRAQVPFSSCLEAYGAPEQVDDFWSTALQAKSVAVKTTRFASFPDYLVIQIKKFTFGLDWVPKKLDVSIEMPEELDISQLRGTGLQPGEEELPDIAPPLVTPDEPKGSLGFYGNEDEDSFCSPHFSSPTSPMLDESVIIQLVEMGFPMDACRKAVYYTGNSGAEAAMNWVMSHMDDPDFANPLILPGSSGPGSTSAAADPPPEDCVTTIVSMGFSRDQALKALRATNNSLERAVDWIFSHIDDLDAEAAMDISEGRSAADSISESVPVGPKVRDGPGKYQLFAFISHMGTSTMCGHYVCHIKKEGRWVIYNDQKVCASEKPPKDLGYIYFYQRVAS
Sequence of UniProt P62068 (P62068 whole entry): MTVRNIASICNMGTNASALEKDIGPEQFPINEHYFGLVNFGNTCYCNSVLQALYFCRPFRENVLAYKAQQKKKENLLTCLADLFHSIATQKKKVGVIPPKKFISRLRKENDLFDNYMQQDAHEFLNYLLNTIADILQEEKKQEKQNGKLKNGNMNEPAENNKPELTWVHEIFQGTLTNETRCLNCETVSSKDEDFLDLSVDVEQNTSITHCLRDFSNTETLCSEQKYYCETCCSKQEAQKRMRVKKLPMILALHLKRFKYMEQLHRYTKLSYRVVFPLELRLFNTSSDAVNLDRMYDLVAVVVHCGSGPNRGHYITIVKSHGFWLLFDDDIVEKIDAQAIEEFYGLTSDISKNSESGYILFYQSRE
Sequence of UniProt P54252 (P54252 whole entry): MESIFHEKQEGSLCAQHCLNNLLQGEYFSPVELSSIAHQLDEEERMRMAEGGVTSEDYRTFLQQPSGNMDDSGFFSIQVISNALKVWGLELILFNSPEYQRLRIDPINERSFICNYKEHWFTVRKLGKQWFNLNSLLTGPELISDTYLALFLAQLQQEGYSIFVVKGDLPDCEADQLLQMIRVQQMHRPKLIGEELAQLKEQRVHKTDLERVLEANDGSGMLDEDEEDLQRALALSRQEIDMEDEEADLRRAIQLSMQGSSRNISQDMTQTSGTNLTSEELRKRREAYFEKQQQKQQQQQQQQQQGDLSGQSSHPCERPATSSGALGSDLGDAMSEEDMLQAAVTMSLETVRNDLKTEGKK
Sequence of UniProt Q8TE49 (Q8TE49 whole entry): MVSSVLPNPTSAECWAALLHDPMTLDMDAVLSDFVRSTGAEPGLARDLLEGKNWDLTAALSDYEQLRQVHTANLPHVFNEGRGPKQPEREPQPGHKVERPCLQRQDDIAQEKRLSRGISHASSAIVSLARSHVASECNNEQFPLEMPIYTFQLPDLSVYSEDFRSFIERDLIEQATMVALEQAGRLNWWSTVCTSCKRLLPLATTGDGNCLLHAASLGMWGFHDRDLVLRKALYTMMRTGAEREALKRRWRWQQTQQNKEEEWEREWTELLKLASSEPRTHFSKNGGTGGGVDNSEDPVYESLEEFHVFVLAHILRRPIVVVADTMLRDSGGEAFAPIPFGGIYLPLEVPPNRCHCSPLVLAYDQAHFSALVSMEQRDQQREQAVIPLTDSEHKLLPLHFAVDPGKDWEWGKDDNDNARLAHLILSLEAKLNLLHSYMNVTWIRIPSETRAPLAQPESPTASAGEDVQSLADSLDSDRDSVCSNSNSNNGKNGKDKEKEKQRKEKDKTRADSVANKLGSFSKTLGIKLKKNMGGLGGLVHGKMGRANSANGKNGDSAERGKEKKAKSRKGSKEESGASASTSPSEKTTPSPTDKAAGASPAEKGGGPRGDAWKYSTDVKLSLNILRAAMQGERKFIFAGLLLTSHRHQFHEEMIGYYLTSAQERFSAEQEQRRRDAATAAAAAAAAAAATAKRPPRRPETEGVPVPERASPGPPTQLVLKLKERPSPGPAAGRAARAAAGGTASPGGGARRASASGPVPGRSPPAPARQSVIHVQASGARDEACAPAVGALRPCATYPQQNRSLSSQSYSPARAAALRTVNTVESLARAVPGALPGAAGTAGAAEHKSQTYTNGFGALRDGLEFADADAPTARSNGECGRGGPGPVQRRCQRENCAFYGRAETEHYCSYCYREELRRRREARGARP
Sequence of UniProt Q9P2H5 (Q9P2H5 whole entry): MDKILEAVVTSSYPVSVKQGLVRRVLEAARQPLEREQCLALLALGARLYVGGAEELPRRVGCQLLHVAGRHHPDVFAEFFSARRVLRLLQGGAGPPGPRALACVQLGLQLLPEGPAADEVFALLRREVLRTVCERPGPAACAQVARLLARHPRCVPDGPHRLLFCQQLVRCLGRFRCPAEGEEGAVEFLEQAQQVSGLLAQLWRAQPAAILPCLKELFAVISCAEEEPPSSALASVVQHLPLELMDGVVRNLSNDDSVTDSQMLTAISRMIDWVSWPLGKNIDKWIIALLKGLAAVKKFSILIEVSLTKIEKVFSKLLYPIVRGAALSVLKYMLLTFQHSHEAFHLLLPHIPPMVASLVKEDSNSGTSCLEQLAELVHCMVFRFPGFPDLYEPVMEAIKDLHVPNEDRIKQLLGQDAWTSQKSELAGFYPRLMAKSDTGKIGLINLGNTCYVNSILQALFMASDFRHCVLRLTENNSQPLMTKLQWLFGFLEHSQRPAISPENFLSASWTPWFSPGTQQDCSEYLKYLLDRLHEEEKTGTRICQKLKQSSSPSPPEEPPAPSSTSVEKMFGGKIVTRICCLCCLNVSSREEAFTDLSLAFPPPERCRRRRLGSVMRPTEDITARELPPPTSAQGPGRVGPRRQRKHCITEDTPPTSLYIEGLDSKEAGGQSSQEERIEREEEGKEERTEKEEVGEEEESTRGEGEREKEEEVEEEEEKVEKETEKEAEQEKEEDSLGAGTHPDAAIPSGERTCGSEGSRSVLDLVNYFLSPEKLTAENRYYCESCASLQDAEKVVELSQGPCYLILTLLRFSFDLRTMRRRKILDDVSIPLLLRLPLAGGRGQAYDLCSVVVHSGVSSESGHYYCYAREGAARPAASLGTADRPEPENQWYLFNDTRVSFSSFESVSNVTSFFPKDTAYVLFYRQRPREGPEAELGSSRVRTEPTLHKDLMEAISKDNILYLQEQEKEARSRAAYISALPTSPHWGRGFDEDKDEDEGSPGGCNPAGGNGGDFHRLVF

Target	log2 ratio of Biotin-Ahx-Ub-VS probe labelling
UniProt Q9P2H5	-0.029 (inactive)
USP46 (UniProt P62068)	-0.289 (inactive)
ATXN3 (UniProt P54252)	-0.216 (inactive)
USP15 (UniProt Q9Y4E8)	-0.214 (inactive)
USP5 (UniProt P45974)	0.084 (inactive)
USP24 (UniProt Q9UPU5)	-0.165 (inactive)
UniProt Q8TE49	-1.87 (active)
USP48 (UniProt Q86UV5)	-0.157 (inactive)

Same assay, conditions: compound concentration: 200uM; treatment time: 3 h

Target	log2 ratio of Biotin-Ahx-Ub-VS probe labelling
UniProt Q9P2H5	-0.0467 (inactive)
USP46 (UniProt P62068)	-0.565 (inactive)
ATXN3 (UniProt P54252)	-0.0796 (inactive)
USP15 (UniProt Q9Y4E8)	-0.404 (inactive)
USP5 (UniProt P45974)	0.198 (inactive)
USP24 (UniProt Q9UPU5)	-0.557 (inactive)
UniProt Q8TE49	-2.68 (active)
USP48 (UniProt Q86UV5)	-0.225 (inactive)
